Source: PubChem (National Center for Advancing Translational Sciences (NCATS))
The list is not random: actives were taken first. Their share in the collection is about 7.8%.
Vaccinia Venus: qHTS for Stage-Specific Inhibitors of Vaccinia Orthopoxvirus: Venus Reporter Primary qHTS; AID 720580, 2013; Vaccinia virus Venus reporter expression, fluorescence; Potency, µM (highest dose often 36.5 µM), hits mostly inhibitors; actives 0.46% (n = 330,000); calls by dose curve; tested in A549 cells; also: nearly all actives have a fitted effect of over 30% in size
Marburg entry inh: qHTS for inhibitors of binding or entry into cells for Marburg Virus | Marburg virus pseudotyped entry inhibition, cell reporter | actives 1.8% (n = 300,000) | Potency, µM (titrated, usually from 37.8 µM), actives largely listed as inhibitors | AID 540276, 2011; calls by dose curve; tested in HEK293 cells
LASV entry inh: qHTS for Inhibitors of binding or entry into cells for Lassa Virus. AID 540256, 2011. Potency, µM (series often up to 37.9 µM), actives largely listed as inhibitors. actives 1.2% (n = 300,000). Lassa virus pseudotype entry inhibition, cell reporter; calls by dose curve; tested in HEK293 cells; also: nearly all actives have a fitted effect of over 50% in size
HCMV inh: qHTS Assay for inhibitors of the human cytomegalovirus (HCMV) | activity change, negative = inhibition, % at 57.5 µM | actives 4.5% (n = 410,000) | HFF cells, HCMV-luciferase reporter, 72 h; stronger effect = lower value | AID 1259415, 2018; in the data active = activity change below about -60%; inconclusive = no clear call, values can overlap the other calls; inactive = above about -39%
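Screen run at 2 compound doses on HFFs infected with reporter HCMV, MOI 1 PFU/cell. Luciferase activity from cell lysates at 72 h post infection gave inhibition relative to buffer-only and Salinomycin wells.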
Vaccinia mCherry: qHTS for Stage-Specific Inhibitors of Vaccinia Orthopoxvirus: mCherry Reporter Primary qHTS. actives 0.63% (n = 310,000). AID 720579, 2013. Potency, µM (highest dose often 36.5 µM), most hits filed as inhibitors. Vaccinia virus mCherry reporter infection, fluorescence; calls by dose curve; tested in A549 cells; also: nearly all actives have a fitted effect of over 35% in size
HCV inhibitor: qHTS Assay for Inhibitors of Hepatitis C Virus (HCV); AID 651820, 2012; actives 3.4% (n = 340,000); Huh7.5.1 HCVcc-Cre infection, luciferase reporter, 44 h; Potency, µM (doses to about 41.8 µM), most hits filed as inhibitors; active = well fitted inhibition curve with a large enough effect; inconclusive = small, poorly fitted or top-dose-only effect, or another doubt; inactive = no such curve, though single readings can be large or run the other way
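Reporter virus HCVcc-Cre (~0.5 moi) infects cells exposed to compound; seeding density 1,000 cells/well with 4 h settling beforehand. Luminescence, 15 sec read, taken 44 h post-infection following a 15 min RT substrate incubation.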
Numbers stand for hits; - = inactive; ? = inconclusive; . = no result shown; [ ] = another dose, or the depositor's remark.

SMILES | Vaccinia Venus | Marburg entry inh | LASV entry inh | HCMV inh | Vaccinia mCherry | HCV inhibitor
Cc1onc(-c2ccccc2)c1C(=O)N/N=C/c1ccc([N+](=O)[O-])s1 | ? | ? | ? | - | ? | ?
COc1ccccc1C(=O)N1CCOc2ccc(C(C)(O)CCn3cccn3)cc2C1 (stereo not drawn) | - | . | . | . | - | .
Cc1ccccc1-n1c(SCc2ccccn2)nc2n[nH]c(C)c2c1=N | ? | ? | ? | - | . | 11µM
C[C@@H]1O[C@@H](O[C@H]2C[C@@H](O)[C@]3(CO)[C@@H]4C(CC[C@]3(O)C2)[C@@]2(O)CC[C@H](C3=CC(=O)OC3)[C@@]2(C)C[C@H]4O)[C@H](O)[C@H](O)[C@H]1O (stereo partly drawn) | - | 0.032µM | . | . | - | .
CN1C(=O)c2ccc(C(=O)Nc3cccnc3)cc2C1=O | - | - | ? | - | - | -
O=C(CCN1C(=O)C2C3C=CC(C4CC34)C2C1=O)Oc1cccc2cccnc12 (stereo not drawn) | - | 16µM | - | -95 | - | ?
Cc1cc(Nc2ccc(F)cc2)c2ccccc2n1 | - | . | . | - | - | .
CCc1ccc(-c2nc3c(=O)n(C)c(=O)nc-3n(CC)n2)cc1 | 11.2µM | . | . | . | 5.62µM | .
CCc1nn2c(=O)c(F)c(N3CCNCC3)nc2s1 | . | . | . | -105 | . | .
Cc1cccc(Nc2nc(NCc3ccco3)nc(N3CCOCC3)n2)c1 | . | 2.31µM | ? | - | . | ?
CCC(=O)C1=C(c2ccccc2)N(C(=O)CC)n2c(nnc2-c2ccccc2)S1 | - | . | - | - | - | .
COc1cccc(/C=N/NC(=O)c2cc3c(OC)ccc(OC)c3[nH]2)c1O | ? | . | . | -99 | ? | 2.5µM
COC(=O)c1c(-c2cccs2)csc1NC(=O)c1ccc(C(C)(C)C)cc1 | -[7.34 µM] | ? | - | - | -[7.34 µM] | .
Cc1nc2cc(NC(=O)[C@@H]3C[C@@H](Sc4ccccn4)CN3Cc3cccc(Cl)c3)ccc2s1 | - | . | . | . | - | .
COc1cc2c(cc1OC)CN(c1nc(CN3CCOCC3)nc3sc4c(c13)CCCC4)CC2 | ? | ? | ? | - | ? | ?
CN1/C(=C\C(=O)Nc2cccc(Cl)c2)C(C)(C)c2ccccc21 | - | ? | - | ? | - | 31.6µM
COc1cc2c(cc1OC)CN(C(=O)c1cccc(S(=O)(=O)N3CCc4ccccc43)c1)CC2 | - | 4µM | 4µM | ? | - | ?
COC(=O)c1cc(NC(=O)c2c(F)c(F)c(F)c(F)c2F)cc(C(=O)OC)c1 | - | ? | ? | -63 | - | 13µM
CCCS(=O)(=O)c1nc(S(=O)(=O)c2ccc(C)cc2)c(N(CC)CC)s1 | - | - | - | ? | - | .
CCN(CC)C(=O)Cn1cnc2sc(C(=O)N3CCN(Cc4ccc5c(c4)OCO5)CC3)c(C)c2c1=O | - | - | ? | -97.1 | - | ?
COc1ccc(NC(=O)CN(C)S(=O)(=O)c2cccc3cccnc23)cc1 | - | . | . | -66 | - | -
CC(C)C(=O)NNC(=O)CSc1ncnc2c1cnn2-c1ccccc1Cl | . | . | . | -65 | . | -
COc1cccc(CNC(=O)c2[nH]c3cc(C)ccc3c2Sc2ccccc2)c1 | ? | - | - | -62.8 | ? | .
CC(C)(C)[C@H](N)C(=O)N[C@H]1CCC2C3CC=C4C[C@@H](O)CC[C@]4(C)C3CC[C@@]21C (stereo partly drawn) | ? | ? | ? | -99.3 | ? | 11.2µM
CSc1ccc(CCNC(=O)c2cccc3c2C(=O)N(C2CCCCC2)C3)cc1 | . | . | . | . | . | 11µM
SMILES | Vaccinia Venus | Marburg entry inh | LASV entry inh | HCMV inh | Vaccinia mCherry | HCV inhibitor
COc1ccc(/C=C/c2ccnc3ccccc23)c(OC)c1 | - | . | . | . | - | .
CCOC(=O)C1CCCN(C(=O)c2cc(OC)ccc2Br)CC1 (stereo not drawn) | - | . | . | - | - | .
CCc1nn(CCCC(=O)NCc2ccc(OC(C)C)cc2)c(=O)c2cc3occc3n12 | ? | ? | - | ? | - | 8.9µM
Cc1ccc(C(C)C)c(OCCSc2nc(-c3cccs3)nc3cc(=O)[nH]n23)c1 | - | . | ? | - | - | .
CCC(=O)Nc1sc(Cc2ccc3c(c2)OCO3)c(C)c1C(N)=O | . | . | . | - | . | -
CC(=O)c1ccccc1-c1ccc2c(c1)CC(CNC(=O)c1ccnc(Cl)c1)O2 (stereo not drawn) | ? | . | . | . | - | .
C=C1Nc2ccccc2C(=O)N1c1ccc(C(=O)N2CCN(C(=O)c3ccco3)CC2)cc1 | - | . | . | . | - | .
CCCOc1ccccc1N/C(=N/c1nc(C)cc(C)n1)NC(=O)Nc1ccc(Cl)cc1 | - | 0.71µM | ? | - | - | ?
CCOc1ccc(/C=C2\C(=O)c3ccccc3OC2c2ccccc2)cc1 (stereo not drawn) | . | - | ? | -99.0 | . | -
Cc1ccc(/C=C2\SC(=S)N(CC3CCCO3)C2=O)o1 (stereo not drawn) | - | - | - | -85 | - | -
O=C(CN1CCSC1=O)N1CCN(S(=O)(=O)c2ccc(Cl)cc2)CC1 | - | - | - | -60.4 | - | -
O=C(CSC1c2ccccc2-c2ccccc21)N/N=C/c1ccccc1O | . | 8.2µM | 12µM | -96 | . | ?
COc1cc(NC(=S)NC(=O)c2cc(C)cc(C)c2)ccc1NC(=O)c1cccs1 | - | ? | - | - | - | ?
CC1CCCCN1S(=O)(=O)c1ccc(C(=O)N(CCCN(C)C)c2nc3cc4c(cc3s2)OCO4)cc1 (stereo not drawn) | - | ? | - | -70 | - | -
COc1ccc(C(=O)CSc2nc(C)cc(=O)[nH]2)cc1 | - | - | - | - | - | -
Brc1ccc2ncnc(NCc3ccccc3)c2c1 | ? | ? | ? | -96.2 | . | 10µM
Cc1cc(SCC(=O)N/N=C/c2ccccc2C(=O)O)c(C)cc1Br | - | - | - | - | - | -
Cc1ccc(OCc2cc(=O)n3ccsc3n2)c(NC(=O)c2ccco2)c1 | - | . | - | - | - | .
CCN(CC)c1ccc2cc(-c3nc4sc5c(c4c(=O)[nH]3)CCC(C(C)(C)C)C5)c(=O)oc2c1 (stereo not drawn) | - | . | - | - | - | .
O=c1onc(-c2ccccc2)n1Cc1ccc([N+](=O)[O-])cc1 | - | . | . | -75.1 | ? | .
O=C(CCCN1C(=O)c2ccccc2C1=O)N1CC[C@@H](c2ccccc2)C1 | . | - | . | . | . | .
Cc1ccc(C(c2c(NC(=O)c3ccco3)sc(C)c2C)N2CCOCC2)cc1 (stereo not drawn) | - | . | . | - | - | .
CC(C)(C)C(=O)Cn1c(=N)n(Cc2ccccc2Cl)c2ccccc21 | - | - | - | - | - | -
CC1(C)C2CCC1(C)C(SC(=N)N)C2 (stereo not drawn) | - | ? | - | - | - | ?
CC(=O)c1cccc(NC(=O)c2c(F)c(F)c(F)c(F)c2F)c1 | 10µM | - | - | - | . | ?
CC(C)CCOc1ccc(C(=O)NCC2OCCc3ccccc32)cc1 (stereo not drawn) | - | - | - | - | - | .
CC1=NN(c2ccccc2)C(=O)/C1=C\C=C\c1ccccc1 | - | ? | ? | -98 | - | ?
Cc1cc(C(=O)N2CCOc3ccc(CN4CCC(Oc5cccnc5)CC4)cc3C2)c(C)o1 | - | . | . | . | - | .
COc1ccc2[nH]c3c(C)c4ccncc4c(C)c3c2c1 | 10µM | . | . | -77 | 7.1µM | 2.2µM
O=C(CN1CCN(c2ccc(Cl)cc2)CC1)NCc1ccccc1 | - | ? | 6.3µM | - | - | ?
